The values below come from PubChem BioAssay (EPA / NIEHS).

What all share (conditions): mRNA level, 48 h; actives raise or lower the signal
Read-out in test [1]: Interleukin 6 (IL6), IL6 (gene 3569)
Kind of test: LTEA_HepaRG_IL6: Life Technologies and Expression Analysis (LTEA) Assay for Interleukin 6 (IL6) using HepaRG (AID 2283509). A digest of the protocol: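 Differentiated human HepaRG cells, plated 48 h then switched to serum-free induction medium, were exposed in duplicate for 48 h to eight half-log concentrations up to 100 uM in 0.5% DMSO. IL6 mRNA measured by qRT-PCR, normalized to ACTB/GAPDH/POLR2A.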

Read-out in test [2]: Interleukin 6 Receptor (IL6R), IL6R (gene 3570)
Kind of test: LTEA_HepaRG_IL6R: Life Technologies and Expression Analysis (LTEA) Assay for Interleukin 6 Receptor (IL6R) using HepaRG (AID 2283510). The procedure, abridged:
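Differentiated human HepaRG cells, plated 48 h then switched to serum-free induction medium, were dosed in duplicate for 48 h at eight half-log concentrations up to 100 uM in 0.5% DMSO. IL6R mRNA quantified by qRT-PCR, normalized to ACTB/GAPDH/POLR2A; bidirectional fit versus DMSO.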

Read-out in test [3]: Potassium channel subfamily K member 1 (KCNK1), KCNK1 (gene 3775)
Kind of test: LTEA_HepaRG_KCNK1: Life Technologies and Expression Analysis (LTEA) Assay for Potassium channel subfamily K member 1 (KCNK1) using HepaRG (AID 2283511). A digest of the protocol: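 Differentiated human HepaRG cells in serum-free induction medium were exposed in duplicate for 48 h to 8 half-log concentrations up to 100 uM in 0.5% DMSO. KCNK1 mRNA was measured by TaqMan qRT-PCR, normalized to ACTB, GAPDH and POLR2A, and fitted bidirectionally versus DMSO.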

Read-out in test [4]: Keratin 19 (KRT19), KRT19 (gene 3880)
Kind of test: LTEA_HepaRG_KRT19: Life Technologies and Expression Analysis (LTEA) Assay for Keratin 19 (KRT19) using HepaRG (AID 2283512). A digest of the protocol:
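KRT19 transcript measured by TaqMan qRT-PCR, referenced to three housekeeping genes, after HepaRG cells received test chemicals for 48 h. Eight half-log concentrations, top 100 uM, 0.5% DMSO vehicle; increases and decreases both fitted.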

Read-out in test [5]: JUN Transcription Factor, JUN (gene 3725)
Put plainly: LTEA_HepaRG_JUN: Life Technologies and Expression Analysis (LTEA) Assay for JUN Transcription Factor using HepaRG (AID 2283513). The procedure, abridged:
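Differentiated HepaRG cells were exposed to chemicals for 48 h in serum-free induction medium, 8 concentrations from 100 uM in half-log steps, 0.5% DMSO vehicle, in duplicate. JUN mRNA was quantified by TaqMan qRT-PCR, normalized to ACTB, GAPDH, POLR2A.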

Read-out in test [6]: Lipase C (LIPC), LIPC (gene 3990)
Put plainly: LTEA_HepaRG_LIPC: Life Technologies and Expression Analysis (LTEA) Assay for Lipase C (LIPC) using HepaRG (AID 2283514). A digest of the protocol:
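Differentiated human HepaRG cells in serum-free induction medium were exposed in duplicate for 48 h to eight concentrations (top 100 uM, half-log steps, 0.5% DMSO). LIPC mRNA was quantified by TaqMan qRT-PCR, normalized to ACTB, GAPDH and POLR2A, with bidirectional fitting versus DMSO.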

Read-out in test [7]: Lipoprotein lipase (LPL), LPL (gene 4023)
Put plainly: LTEA_HepaRG_LPL: Life Technologies and Expression Analysis (LTEA) Assay for Lipoprotein lipase (LPL) using HepaRG (AID 2283515). The procedure, abridged: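 Differentiated human HepaRG cells in serum-free induction medium were exposed in duplicate for 48 h to eight half-log concentrations (top 100 uM) in 0.5% DMSO. LPL mRNA was quantified by TaqMan qRT-PCR, normalized to ACTB, GAPDH and POLR2A.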

Read-out in test [8]: MicroRNA 122 (MIR122), gene 406906
Put plainly: LTEA_HepaRG_MIR122: Life Technologies and Expression Analysis (LTEA) Assay for MicroRNA 122 (MIR122) using HepaRG (AID 2283516). Also: the transcript read is the microRNA miR-122. A digest of the protocol:
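Differentiated human HepaRG cells were exposed 48 h in serum-free induction medium to eight half-log concentrations (top 100 uM, 0.5% DMSO). Transcript level was measured by TaqMan qRT-PCR, normalized to ACTB, GAPDH and POLR2A, and fitted bidirectionally versus DMSO.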

Read-out in test [9]: matrix metalloproteinase-10 (MMP10), MMP10 (gene 4319)
Kind of test: LTEA_HepaRG_MMP10: Life Technologies and Expression Analysis (LTEA) Assay for matrix metalloproteinase-10 (MMP10) using HepaRG (AID 2283517). The procedure, abridged:
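HepaRG, collagen I, ~100,000 cells/well; serum-free induction medium; 48 h exposure, duplicate, 8-pt half-log to 100 uM, 0.5% DMSO. Readout: TaqMan qRT-PCR, normalized to ACTB/GAPDH/POLR2A; bidirectional fit vs DMSO.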

Read-out in the next test: MYC, MYC (gene 4609)
Kind of test: LTEA_HepaRG_MYC: Life Technologies and Expression Analysis (LTEA) Assay for MYC using HepaRG (AID 2283518). The procedure, abridged:
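MYC transcript changes, up or down relative to 0.5% DMSO, from TaqMan qRT-PCR normalized to three housekeeping genes. Human HepaRG cultures received chemicals for 48 h at eight half-log concentrations up to 100 uM, in duplicate.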

Calls of active or inactive are those of the source. The calls were made as follows: active = hit-call score of the fitted dose curve at least 0.9, where 1 is the maximum; inactive = score below 0.9.

With `Cc1cccc(N)c1`, the compound was classed as inactive in [1], in test [2], in [3], in [4], in test [5] and in test [6]. The outcome is “inactive” in test [7]; “inactive” in [8]; “inactive” in test [9]; “inactive” with MYC, MYC (gene 4609).
Turning to `ClC(Cl)(Cl)c1ccccc1`, the call in test [1], in test [2], in test [3], in [4], in [5] and in test [6] was inactive. Besides, the outcome in test [7] is “inactive”; in [8], “inactive”; in test [9], “inactive”; in the test with MYC, MYC (gene 4609), “inactive”.
`CC(C)(C)OOC(C)(C)C`: the compound was classed as inactive in test [1], in test [2], in test [3], in test [4], in test [5] and in test [6]. Besides, the outcome in test [7] was “inactive”; in test [8], “inactive”; in test [9], “inactive”; with MYC, MYC (gene 4609), “inactive”.
Take `ClC(Cl)c1ccccc1`: the call in test [1], in test [2], in test [3], in test [4], in [5] and in [6] was inactive. Besides, the outcome in [7] is “inactive”; in [8], “inactive”; in test [9], “inactive”; with MYC, MYC (gene 4609) it was “inactive”.
With `Nc1ccc(Cl)cc1`, the result in [1], in [2], in test [3], in [4], in test [5] and in test [6] was inactive. For the same compound, the outcome in test [7] is “inactive”; in test [8], “inactive”; in test [9], “inactive”; in the test with MYC, MYC (gene 4609), “inactive”.
Turning to `O=C(O)C1C(C(=O)O)C2(Cl)C(Cl)=C(Cl)C1(Cl)C2(Cl)Cl` (stereo not given), the result in [1], in [2], in test [3], in test [4], in test [5] and in [6] was inactive. For the same compound, the outcome in test [7] is “inactive”; in [8], “inactive”; in test [9], “inactive”; with MYC, MYC (gene 4609), “inactive”.
A word on the AC50: it is the concentration giving half of the maximal activity seen. With `CC(C)(C)c1ccc(O)cc1`, the compound was classed as inactive in [1], in [2], in test [3], in test [4], in test [5] and in test [6]. Moreover, the outcome in test [7] is “inactive”; in test [9], “inactive”; with MYC, MYC (gene 4609), “inactive”. The concentration at half-maximal activity (AC50) in test [8] was 0.197 µM (active).
As to `O=P(Oc1ccccc1)(Oc1ccccc1)Oc1ccccc1`, the compound was called inactive in [1], in [2], in test [3], in test [5], in test [6] and in test [7]. Also, the outcome in [8] was “inactive”; in test [9], “inactive”; with MYC, MYC (gene 4609) it was “inactive”. Moreover, the AC50 in [4] is 0.981 µM (active).
`c1ccc(OP(Oc2ccccc2)Oc2ccccc2)cc1`: the compound was classed as inactive in [1], in test [2], in [3], in [4], in test [5] and in test [6]. The outcome in [7] was “inactive”; in test [8], “inactive”; in test [9], “inactive”; with MYC, MYC (gene 4609), “inactive”.
On to `c1cc2c3c(cccc3c1)CC2`, for which the call in [1], in [2], in test [3], in test [4], in [5] and in test [6] was inactive. The outcome in test [7] was “inactive”; in [8], “inactive”; in [9], “inactive”; in the test with MYC, MYC (gene 4609), “inactive”.
On to `O=[N+]([O-])c1ccc(Cl)c(Cl)c1`, for which the result in [1], in test [2], in test [3], in [4], in test [5] and in [6] was inactive. Besides, the outcome was “inactive” in test [7]; “inactive” in test [8]; “inactive” in test [9]; “inactive” in the test with MYC, MYC (gene 4609).
For `COCCOCCO`, the compound was called inactive in [1], in test [2], in test [3], in test [4], in [5] and in [6]. The outcome in [7] is “inactive”; in test [8] it was “inactive”; in test [9], “inactive”; with MYC, MYC (gene 4609), “inactive”.
As for `CN(C)C(=O)Cl`, the result in test [1], in test [2], in test [3], in test [4], in test [5] and in [6] was inactive. Besides, the outcome in test [7] is “inactive”; in [8], “inactive”; in [9], “inactive”; with MYC, MYC (gene 4609) it was “inactive”.
Consider `CC(Cc1ccc(OCC(=O)O)cc1)NCC(O)c1csc(C(F)(F)F)n1` (stereo not given), for which the compound was classed as inactive in test [1], in [2], in test [3], in test [5], in test [6] and in test [7]. In addition, the outcome is “inactive” in test [8]; “inactive” in test [9]; “inactive” with MYC, MYC (gene 4609). Also, the AC50 in test [4] was 0.138 µM (active).
As to `c1ccc2c(c1)Nc1ccccc1S2`, the compound was classed as inactive in test [1], in test [2], in [3], in test [5], in test [6] and in test [8]. Moreover, the outcome in [9] was “inactive”; with MYC, MYC (gene 4609) it was “inactive”. Moreover, the AC50 was 41.5 µM (active) in [4] and 65 µM (active) in test [7].
Regarding `CCOP(=S)(OCC)SCSCC`, the compound was classed as inactive in [1], in [2], in test [3], in test [4], in [5] and in [6]. Also, the outcome in test [7] is “inactive”; in test [8], “inactive”; in test [9], “inactive”; with MYC, MYC (gene 4609), “inactive”.
For the compound `c1nc[nH]n1`, the outcome in test [1], in test [2], in [4], in [5], in [6] and in test [7] was inactive. Further, the compound was classed as inactive in test [8]. Further, the AC50 in test [3] was 0.116 µM (active); in test [9], 15.8 µM (active); in the test with MYC, MYC (gene 4609) it was 0.104 µM (active).
For the compound `CC(Cl)(Cl)C(=O)O`, the compound was classed as inactive in test [1], in [2], in test [3], in [4], in [5] and in [6]. The outcome in [7] was “inactive”; in test [8] it was “inactive”; in [9], “inactive”; with MYC, MYC (gene 4609), “inactive”.
On to `CCCN(CCC)c1c([N+](=O)[O-])cc(C(C)C)cc1[N+](=O)[O-]`, for which the call in test [1], in test [2], in test [3], in test [4], in test [5] and in [6] was inactive. Also, the outcome in [8] was “inactive”; in test [9], “inactive”; with MYC, MYC (gene 4609) it was “inactive”. Further, in test [7], the AC50 is 12.5 µM (active).
Regarding `CCN(CC)c1ccccc1`, the call in [1], in [2], in test [3], in [4], in test [5] and in test [6] was inactive. Moreover, the outcome in test [7] is “inactive”; in test [8], “inactive”; in test [9], “inactive”; with MYC, MYC (gene 4609) it was “inactive”.
Regarding `CCOP(=S)(Oc1ccc([N+](=O)[O-])cc1)c1ccccc1` (stereo not given), the compound was called inactive in test [1], in [2], in test [3], in test [5], in test [6] and in [7]. Further, the outcome is “inactive” in test [8]; “inactive” in [9]; “inactive” with MYC, MYC (gene 4609). Also, the AC50 in test [4] is 15.9 µM (active).
